Screening results as filed in PubChem.
USP1 inh = blocks the human USP1/UAF1 deubiquitinase complex. AID 743255. Potency, µM (doses to about 57.1 µM), inactives show at the highest dose activity change, negative = inhibition, actives largely listed as inhibitors. recombinant USP1/UAF1, Ub-Rhodamine cleavage fluorescence. 0.23% of 390,000 active; note: % is set by controls: 0 for no effect and ±100 for the full control effect; nearly all actives have a fitted effect of over 60% in size
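Step one: compound is pinned into 1nM USP1/UAF1 in HEPES pH 7.8 buffer with TCEP. Step two: 15 min room-temperature incubation. Step three: Ub-Rho (150nM final) starts cleavage, tracked by fluorescence over six one-minute reads.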
PLK1 PBD block = blocks phosphopeptide binding to human PLK1 polo-box domain; Potency, µM, inactives show max response, negative = inhibition, most hits filed as inhibitors; P53350; 2.8% of 360,000 active; Plk1 PBD binding of FITC phosphopeptide, fluorescence polarization; note: series mostly up to about 57 µM; % is set by controls: 0 for no effect and ±100 for the full control effect; nearly all actives have a fitted effect of over 65% in size
VDR inh = vitamin D3 receptor (human) inhibition; VDR-SRC2-3 peptide fluorescence polarization, 2 h; 0.93% of 400,000 active; Potency, µM, inactives show max response, negative = inhibition, usual class: inhibitors; P11473; AID 504847; note: % is set by controls: 0 for no effect and ±100 for the full control effect
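Signal is fluorescence polarization, reporting how far test compounds block the interaction of VDR with the SRC2-3 coregulator peptide after a 2 h room-temperature incubation.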
KAT2A inh = GCN5L2 (KAT2A) acetyltransferase inhibition | 0.21% of 390,000 active | Potency, µM (highest dose often 58.9 µM), for the others: top-dose activity change, negative = inhibition, most hits filed as inhibitors | Q92830 | GCN5L2 HAT assay, ThioGlo1 CoA-SH fluorescence | AID 504327; note: % is set by controls: 0 for no effect and ±100 for the full control effect
Target sequence (Q92830 whole entry, looked up): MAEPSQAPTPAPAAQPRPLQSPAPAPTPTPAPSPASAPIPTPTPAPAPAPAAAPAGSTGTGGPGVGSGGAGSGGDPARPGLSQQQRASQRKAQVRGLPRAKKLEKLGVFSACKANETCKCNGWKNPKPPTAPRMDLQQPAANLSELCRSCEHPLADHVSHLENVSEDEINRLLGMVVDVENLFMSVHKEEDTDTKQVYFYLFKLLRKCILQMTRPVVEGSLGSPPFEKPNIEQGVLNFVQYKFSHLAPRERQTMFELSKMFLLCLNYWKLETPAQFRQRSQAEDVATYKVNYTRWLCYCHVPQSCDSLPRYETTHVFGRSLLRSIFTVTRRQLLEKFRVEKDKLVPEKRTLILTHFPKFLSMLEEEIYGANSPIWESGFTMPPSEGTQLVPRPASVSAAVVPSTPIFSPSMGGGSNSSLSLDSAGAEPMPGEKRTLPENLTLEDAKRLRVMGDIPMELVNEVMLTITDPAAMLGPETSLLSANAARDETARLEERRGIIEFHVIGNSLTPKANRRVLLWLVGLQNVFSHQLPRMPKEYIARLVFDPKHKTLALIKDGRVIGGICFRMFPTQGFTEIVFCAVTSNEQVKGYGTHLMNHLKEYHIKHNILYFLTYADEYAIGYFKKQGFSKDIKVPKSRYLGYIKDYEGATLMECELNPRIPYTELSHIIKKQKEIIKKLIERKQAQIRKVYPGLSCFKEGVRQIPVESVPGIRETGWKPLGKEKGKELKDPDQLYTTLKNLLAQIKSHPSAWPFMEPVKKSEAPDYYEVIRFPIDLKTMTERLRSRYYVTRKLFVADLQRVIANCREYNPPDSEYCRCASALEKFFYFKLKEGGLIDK
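ThioGlo1-coupled HAT assay: 20nM GCN5L2, 70uM acetyl-CoA, 75uM H3(1-25) peptide, pH 7.5. Fluorescence read at 340/540nm at start and after 20 min at room temperature.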
TSG101-PTAP inh = blocks PTAP/TSG101 interaction to inhibit HIV-1 budding. Q99816. Fluorescence polarization, FITC-PTAP peptide / Tsg101 binding. Potency, µM (highest dose often 115 µM), for the others: at the highest dose activity change, negative = inhibition, hits mostly inhibitors. 340,000 tested, under 10 active; active = well fitted inhibition curve with a large enough effect in the main read-out, with a control signal flat, not every such curve was filed as active; inconclusive = small, poorly fitted or top-dose-only effect, or effect the other way, or a change in a side signal; inactive = no such curve, though single readings can be large or run the other way; note: % of control where 0% means no effect
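Compounds were pin-transferred onto Tsg101 binding domain (10 uM final) in HEPES pH 7.5 buffer, then FITC-PTAP peptide was added at 50 nM final. After 20 min at RT, polarization reported peptide displacement across a qHTS concentration series.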
An asterisk follows results filed as active; ! = not active in a repeat. Sampled rows, rich in hits. Any-hit rate of the full collection: about 3%. Unless noted, calls come from the whole dose curve; as a rule, active = well fitted curve in the direction sought with a large enough effect; inconclusive = small, poorly fitted or top-dose-only effect, or another doubt; inactive = no such curve, though single readings can be large; an effect the other way counts as inactive or inconclusive. Potency is the fitted concentration of half-maximal effect.

`CCOC(=O)c1cn2ccc(C)cc2n1` gave USP1 inh -15%, PLK1 PBD block 27µM*, VDR inh -15%, KAT2A inh -6% and TSG101-PTAP inh -8%.
`C/C(=N\NC(=O)c1ccncc1)c1ccc(N(C)C)cc1` gave USP1 inh -24%, PLK1 PBD block 27µM*, VDR inh 7%, KAT2A inh 5% and TSG101-PTAP inh 0%.
Screening S=c1[nH]nc(COc2ccccc2)n1/N=C/c1c(Cl)cccc1Cl returned USP1 inh -8%, PLK1 PBD block inconclusive, VDR inh 16%, KAT2A inh 1% and TSG101-PTAP inh -3%.
CC(C)[C@H](NC(=O)NCCC1=CCCCC1)C(=O)O was read as USP1 inh -19%, PLK1 PBD block -10%, VDR inh 4%, KAT2A inh -5% and TSG101-PTAP inh -4%.
`COc1ccc(NC(=O)Cn2c(SCc3ccc(F)cc3)nc3cccnc32)c(OC)c1` gave USP1 inh -18%, VDR inh 0% and KAT2A inh -5%.
`COc1ccc(F)cc1S(=O)(=O)NCCc1csc2nc(-c3cccc(C)c3)nn12` gave USP1 inh -14%, VDR inh 10% and KAT2A inh -1%.
`Cc1ccc(NC(=O)Cn2cnc3ccccc32)cc1C` gave USP1 inh -11%, PLK1 PBD block 13µM*, VDR inh inconclusive, KAT2A inh -2% and TSG101-PTAP inh 1%.
`COc1ccc(N/N=C(/C(C)=O)N2CCCc3ccccc32)cc1` gave USP1 inh -8%, PLK1 PBD block 9%, VDR inh 2%, KAT2A inh -13% and TSG101-PTAP inh -1%.
CC(=O)Nc1ccc(OC(C)=O)cc1 was read as VDR inh 16% and KAT2A inh 4%.
For O=S(=O)(Nc1cccc(Cl)c1)c1ccc2oc(=S)[nH]c2c1 the results were USP1 inh -4%, PLK1 PBD block 34µM*, VDR inh inconclusive, KAT2A inh -11% and TSG101-PTAP inh -3%.
O=C(CCn1nnc2ccccc21)N1CCC(O)(c2cccc(F)c2)CC1 was read as USP1 inh -10%, PLK1 PBD block 27µM*, VDR inh inconclusive, KAT2A inh 1% and TSG101-PTAP inh -4%.
`Cc1ccc2nc(/C(C#N)=C/c3ccc(-c4ccccc4C(=O)O)o3)[nH]c2c1` gave USP1 inh 32µM*, PLK1 PBD block 38%, VDR inh 14%, KAT2A inh -13% and TSG101-PTAP inh inconclusive.
For CC(CCc1ccccc1)NS(=O)(=O)c1ccccc1 (stereo unspecified) the results were USP1 inh -12%, PLK1 PBD block -3%, VDR inh 4%, KAT2A inh -2% and TSG101-PTAP inh -2%.
For O=C(NC1CCCC1)C(c1ccc(Cl)cc1)N1CCc2ccccc21 (stereo unspecified) the results were USP1 inh -12%, PLK1 PBD block 0%, VDR inh 89µM*, KAT2A inh inconclusive and TSG101-PTAP inh 0%.
For O=C(O)c1ccc(-c2ccc(/C=N/Nc3ccc([N+](=O)[O-])cc3)o2)cc1 the results were USP1 inh 13µM*, PLK1 PBD block 44%, VDR inh 2%, KAT2A inh -25% and TSG101-PTAP inh inconclusive.
Screening COc1cc(/C=C/C(=O)O)cc(S(=O)(=O)N2CCc3ccccc32)c1OC returned USP1 inh -28%, PLK1 PBD block 3%, VDR inh 9%, KAT2A inh -3% and TSG101-PTAP inh -2%.
Screening COc1ccc(-n2nnnc2SCC(=O)N2CCN(C(=O)c3ccco3)CC2)cc1OC returned USP1 inh 5%, PLK1 PBD block 19µM*, VDR inh -23%, KAT2A inh -3% and TSG101-PTAP inh 1%.
For CCc1nc2c(OCC(=O)c3ccc(F)cc3)cccn2c1N(C)C(=O)c1ccc(OC)cc1 the results were PLK1 PBD block -13%.
For COc1cccc(C(=O)NN/C(C)=C/C(=O)C(F)(F)C(F)(F)C(F)(F)F)c1 the results were USP1 inh -14%, PLK1 PBD block 27µM*, VDR inh inconclusive, KAT2A inh 0% and TSG101-PTAP inh 1%.
Screening CC1(C)CC(=O)C(Sc2ccccc2[N+](=O)[O-])=C(O)C1 returned USP1 inh -21%, PLK1 PBD block 11µM*, VDR inh -14%, KAT2A inh -3% and TSG101-PTAP inh -3%.
CCOC(=O)C(C(=O)OCC)c1cc(Br)c2noc3c2c1C(=O)c1ccccc1-3 was read as USP1 inh 44%, PLK1 PBD block 1.9µM*, VDR inh inconclusive, KAT2A inh inconclusive and TSG101-PTAP inh inconclusive.
Cc1cc(NC(=O)CCc2nc3cccnc3n2-c2ccccc2)ccc1Br was read as USP1 inh -12%, VDR inh -5% and KAT2A inh 4%.
For CN(C)C(=O)CCc1ccc2c3c([nH]c2c1)[C@]1(CCc2ccccc2)[C@@H](C(=O)N2CCCCC2)C[C@H](CC(=O)NCCCn2ccnc2)C(=O)N1CC3 the results were USP1 inh -14%, PLK1 PBD block -8%, VDR inh 8%, KAT2A inh -2% and TSG101-PTAP inh -5%.
CC(C)c1ccc(OCC(=O)N(Cc2ccccc2)c2ccccn2)cc1 was read as USP1 inh -10%, PLK1 PBD block -3%, VDR inh 15%, KAT2A inh -7% and TSG101-PTAP inh -4%.
For CCOC(=O)Nc1cc(N)ncn1 the results were USP1 inh 0%, PLK1 PBD block -1%, VDR inh 2% and TSG101-PTAP inh -4%.
CCOC(=O)c1cc(C)n(CC2CCC(C(=O)Nc3ccccc3OC)CC2)c1C (stereo unspecified) was read as USP1 inh 2%, VDR inh 20% and KAT2A inh 1%.
Screening CC[C@H](C)[C@H](NC(=O)CNC(=O)COc1cc2c(c3oc(=O)cc(C)c13)CCC(C)(C)O2)C(=O)O returned USP1 inh -25%, PLK1 PBD block -3%, VDR inh -16%, KAT2A inh 22µM* and TSG101-PTAP inh -7%.
`O=C(CCCc1ccccc1)Nc1ccc(Br)cc1F` gave USP1 inh -2%, PLK1 PBD block 6.7µM*, VDR inh 22µM*, KAT2A inh -6% and TSG101-PTAP inh 0%.
Screening CCN(CC)S(=O)(=O)c1ccc(C)c(NC(=S)N2CCN(C/C=C/c3ccccc3)CC2)c1 returned USP1 inh -28%, PLK1 PBD block -27%, VDR inh inconclusive, KAT2A inh -5% and TSG101-PTAP inh -2%.
`NS(=O)(=O)c1ccc2c(c1)C(=NO)c1cc(S(N)(=O)=O)ccc1-2` gave USP1 inh -20%, PLK1 PBD block -4%, VDR inh -8%, KAT2A inh -4% and TSG101-PTAP inh -1%.
For CC(NS(=O)(=O)c1ccc2c(c1)CCN2C(=O)CCCC(=O)O)c1ccccc1 (stereo unspecified) the results were USP1 inh -23%, VDR inh -9% and KAT2A inh -3%.
